High-throughput results deposited in PubChem by National Center for Advancing Translational Sciences (NCATS).
FMDV antiviral: foot and mouth disease virus antiviral activity; FMDV antiviral cell-based qHTS; Potency, µM (titrated, usually from 57.9 µM), most hits filed as inhibitors; 410,000 compounds, 1.2% hits; AID 1159524; calls by dose curve; tested in HEK293T cells; also: read-out not given here; nearly all actives have a fitted effect of over 45% in size
HCMV antiviral: human cytomegalovirus inhibition; HFF cells, HCMV-luciferase reporter, 72 h; stronger effect = lower value; 410,000 compounds, 4.5% hits; activity change, negative = inhibition, % at 57.5 µM; in the data active = activity change below about -60%; inconclusive = no clear call, values can overlap the other calls; inactive = above about -39%
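Screen run at 2 compound doses on HFFs infected with reporter HCMV, MOI 1 PFU/cell. Luciferase activity from cell lysates at 72 h post infection gave inhibition relative to buffer-only and Salinomycin wells.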
Lassa entry inh: inhibitors of Lassa virus binding or cell entry; Potency, µM (series often up to 37.9 µM), actives largely listed as inhibitors; 300,000 compounds, 1.2% hits; Lassa virus pseudotype entry inhibition, cell reporter; calls by dose curve; tested in HEK293 cells; also: nearly all actives have a fitted effect of over 50% in size
HCV inhibitor: inhibitors of hepatitis C virus infection. Huh7.5.1 HCVcc-Cre infection, luciferase reporter, 44 h. Potency, µM (series often up to 41.8 µM), usual class: inhibitors. 340,000 compounds, 3.4% hits. AID 651820; active = well fitted inhibition curve with a large enough effect; inconclusive = small, poorly fitted or top-dose-only effect, or another doubt; inactive = no such curve, though single readings can be large or run the other way
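Infectious HCV cell culture screen: compound-treated cells (1,000/well, pre-plated 4 h) are infected with HCVcc-Cre at roughly 0.5 moi and grown 44 h. Infection is quantified by luciferase signal after 15 min substrate incubation at room temperature.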
Marburg entry inh: Marburg virus entry inhibition. Potency, µM (titrated, usually from 37.8 µM), usual class: inhibitors. Marburg virus pseudotyped entry inhibition, cell reporter. 300,000 compounds, 1.8% hits; calls by dose curve; tested in HEK293 cells
Each line names hits and unclear results; the compound was inactive in the other large screens. A selection: hits, their analogues and other compounds. The true share with any hit is near 7.9%.

N=c1c(C(=O)NCc2ccco2)cc2c(=O)n3ccccc3nc2n1Cc1ccc(Cl)cc1	HCV inhibitor 5µM, Marburg entry inh inconclusive
CCOc1nc2c(c(=O)n(C)c(=O)n2C)n1Cc1ccccc1Cl	HCMV antiviral -93, HCV inhibitor inconclusive
CCCNC(=O)c1ccc2c(c1)N=C(C)c1c(C)ccc(C)c1S2	HCMV antiviral -102.0, Lassa entry inh inconclusive, Marburg entry inh inconclusive (no result: HCV inhibitor)
CCCC(=O)N1CCN(c2nc(CC(C)C)c3c(c2C#N)CCC3)CC1	FMDV antiviral inconclusive, HCMV antiviral inconclusive, Lassa entry inh 13µM, HCV inhibitor inconclusive, Marburg entry inh inconclusive
NC(N)=N/N=C/c1ccc(OCc2ccccc2)cc1	HCMV antiviral -96, HCV inhibitor inconclusive, Marburg entry inh inconclusive (no result: FMDV antiviral)
Nc1nc(N)c2cc(Sc3cccc(C(F)(F)F)c3)ccc2n1	FMDV antiviral inconclusive, HCMV antiviral -70 (no result: Lassa entry inh, HCV inhibitor, Marburg entry inh)
O=C(N/N=C/c1ccc([N+](=O)[O-])o1)c1cc2ccccc2o1	HCMV antiviral inconclusive, HCV inhibitor inconclusive (no result: Lassa entry inh, Marburg entry inh)
COC(=O)C(/C=C/c1ccccc1)(c1cn(C)c2ccccc12)C(Nc1ccccc1)c1ccccc1 (stereo unspecified)	none (no result: FMDV antiviral, Lassa entry inh, HCV inhibitor, Marburg entry inh)
CC(=O)c1ccc2c(c1)Cc1cc(C(C)=O)ccc1-2	Lassa entry inh inconclusive
COC(=O)c1sccc1S(=O)(=O)N1CCN(c2ccc(C)cc2C)CC1	none (no result: HCV inhibitor, Marburg entry inh)
CCCN(CCC)C(=O)Cn1nnc2sc(-c3ccccc3)cc2c1=O	none (no result: HCV inhibitor)
CCc1ccc(Oc2c(C(F)(F)F)oc3c(CN4CCC(C)CC4)c(O)ccc3c2=O)cc1	none (no result: HCV inhibitor)
C=Cc1ccc(Cn2ccn(-c3ccc(F)c(F)c3)c(=O)c2=O)cc1	Lassa entry inh inconclusive (no result: HCV inhibitor, Marburg entry inh)
COc1ccccc1NS(=O)(=O)c1ccc2oc(SCc3ccc(C#N)cc3)nc2c1	FMDV antiviral inconclusive, HCMV antiviral -84.1, Lassa entry inh inconclusive, HCV inhibitor 11.2µM, Marburg entry inh inconclusive
Cn1c(=O)n(C/C=C/c2ccccc2)c(=O)c2c1nc1n2CCCN1c1ccc(F)cc1	FMDV antiviral inconclusive, Lassa entry inh inconclusive, HCV inhibitor 11µM, Marburg entry inh inconclusive
CCCNC(=O)OC[C@H]1O[C@H](CCO/N=C(\C)CCC(=O)OC[C@H]2O[C@H](C#Cc3ccccc3)C=C[C@@H]2Oc2ccc(C)cc2)C=C[C@@H]1Oc1ccc(OC)cc1	none (no result: FMDV antiviral, HCMV antiviral, Lassa entry inh, HCV inhibitor)
NC(=O)C1CCN(C(=O)C2CCC(=O)N(Cc3ccc(Cl)cc3)C2)CC1 (stereo unspecified)	none
Cc1scc(C(=O)N/N=C/c2ccc([N+](=O)[O-])o2)c1C	HCMV antiviral -100 (no result: FMDV antiviral, Lassa entry inh, HCV inhibitor, Marburg entry inh)
CC1(C)CC2CC(C)(CN2/C=N/c2sc3c(c2C#N)CC(C)(C)NC3(C)C)C1 (stereo unspecified)	HCMV antiviral -88, Lassa entry inh inconclusive, HCV inhibitor inconclusive, Marburg entry inh inconclusive
c1cc(-c2cnc3cccnn23)c2cccnc2c1	HCMV antiviral -68.8 (no result: Lassa entry inh, HCV inhibitor, Marburg entry inh)
O=C(O)c1cccc(NC(=O)c2ccc3c(c2)C(=O)N(CC2CCCO2)C3=O)c1 (stereo unspecified)	FMDV antiviral 15.8µM, HCMV antiviral -108.4
Cc1ccc(-c2cc(Cc3ccccc3)c(=O)[nH]n2)cc1	Lassa entry inh 2.5µM
Cc1nn(CC(=O)NCc2ccccc2Cl)c(=O)c2cccn12	none (no result: HCV inhibitor)
Cc1cn2c(=O)cc(COC(=O)c3ccc(NC(=O)COc4ccccc4F)cc3)nc2s1	none (no result: HCV inhibitor, Marburg entry inh)
c1ccc2c(-c3cnc4cccnn34)cncc2c1	none (no result: Lassa entry inh, HCV inhibitor, Marburg entry inh)
Cc1cccc(C(=O)N2CCn3c(nnc3C(=O)NC(C)C)C2)c1C	none (no result: FMDV antiviral, Lassa entry inh, HCV inhibitor, Marburg entry inh)
N#C/C(=C\c1ccc(-c2cc(Cl)ccc2Cl)o1)C(=O)Nc1cccc2ncccc12	Lassa entry inh 3.7µM, Marburg entry inh inconclusive (no result: FMDV antiviral, HCMV antiviral, HCV inhibitor)
CCCN1C(=O)CC[C@@H](S(=O)(=O)c2ccccc2)[C@@H]1c1ccccc1	none (no result: FMDV antiviral, Lassa entry inh, HCV inhibitor, Marburg entry inh)
Cc1ccc(N2CCN(C(=O)C3CCC(=O)N(Cc4ccc(Cl)cc4)C3)CC2)c(C)c1 (stereo unspecified)	FMDV antiviral inconclusive, HCMV antiviral inconclusive, Lassa entry inh inconclusive, HCV inhibitor 11.2µM
CCc1ccc(-n2c(N3CCN(c4ccc(F)cc4)CC3)nc3ccccc3c2=O)cc1	FMDV antiviral inconclusive, HCMV antiviral inconclusive, Marburg entry inh inconclusive (no result: HCV inhibitor)
O=C1C=CC(=NN=C(c2ccccc2)c2ccccc2)C=C1	HCMV antiviral -80 (no result: Lassa entry inh, HCV inhibitor, Marburg entry inh)
Cc1nn(-c2cccc(Cl)c2)c2nc(C(F)(F)F)[nH]c(=O)c12	FMDV antiviral inconclusive, Marburg entry inh 10µM
CCOC(=O)C1=C(CN2CCN(c3cc(C)ccc3C)CC2)NC(=O)NC1c1ccccc1 (stereo unspecified)	HCMV antiviral inconclusive, Lassa entry inh inconclusive, Marburg entry inh inconclusive (no result: HCV inhibitor)
